In PubChem BioAssay AID1304 (The Scripps Research Institute Molecular Screening Center, 2008):
Hit rate of the full screen: of about 220,000 compounds, about 800 (0.36%) were called active. Shown is part of a subset that was picked to be rich in actives. Unmarked numbers belong to inactive results. Rule as the data show it: active = activation above about 33% (passing the limit was not always enough); inactive = the rest.

These molecules were tested against Neuropeptide Y receptor type 1 (Homo sapiens) (UniProt P25929) (assay: NPY-Y1 receptor potentiators or agonists, primary screen, cell-based (AID 1304;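 also: cells stimulated with NPY at EC10 then isoproterenol at EC100; 0% = low agonist plus stimulus and 100% = saturating agonist plus stimulus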)). Conditions: NPY-Y1 expressing cells, potentiator/agonist activation; at 3.6 µM; hits give high values.
Neuropeptide Y receptor type 1 (Homo sapiens), sequence (P25929 whole entry, looked up): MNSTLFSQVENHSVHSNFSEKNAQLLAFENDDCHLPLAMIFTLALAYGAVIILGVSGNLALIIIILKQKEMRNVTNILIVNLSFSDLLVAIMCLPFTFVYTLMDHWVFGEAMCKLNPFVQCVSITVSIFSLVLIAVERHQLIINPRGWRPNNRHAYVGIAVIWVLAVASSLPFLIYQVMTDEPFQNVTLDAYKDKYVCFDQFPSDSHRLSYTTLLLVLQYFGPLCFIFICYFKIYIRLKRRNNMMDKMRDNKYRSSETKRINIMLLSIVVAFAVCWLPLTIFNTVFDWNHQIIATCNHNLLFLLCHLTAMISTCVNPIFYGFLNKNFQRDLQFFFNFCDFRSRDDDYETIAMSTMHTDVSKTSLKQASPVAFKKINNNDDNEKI

| Structure (SMILES) | activation |
| --- | --- |
| Cn1c(O)c(C(=Nc2ccc(F)cc2)c2ccccc2)c(=O)n(C)c1=O | -6.6% |
| CCOP(=O)(OCC)C(NC(=O)c1ccc(OC)cc1)C(Cl)(Cl)Cl (stereo not given) | 4.01% |
| CSc1nc2ccc(C)cc2c(=O)n1-c1cccnc1 | 1.29% |
| CSC1=NP(=S)(SC)N(C)c2nc3n(c21)CCC3 (stereo not given) | 42.8% (active) |
| O=c1[nH]c(=O)n(Cc2ccccc2)c(O)c1/C=N/Nc1c(F)c(F)c(F)c(F)c1F | -7.15% |
| Cc1cccc(NC(=O)OC2CN3CCC2CC3)c1 (stereo not given) | 11.8% |
| Cc1nn(Cc2ccccc2Cl)c(Cl)c1C(=O)OC(C(=O)NC(N)=O)C(C)C (stereo not given) | 49.5% (active) |
| CC1(C)Cc2c(C#N)c(N3CCNCC3)nc(-c3ccco3)c2CS1 | 59.2% (active) |
| CC(=O)Cc1ccc(OC(C)C)cc1 | 8.4% |
| C/C=C/CC1(CC)C(=O)NC(=S)NC1=O | 11.2% |
| CCOc1cccc(=NC2CCCCC2)c2c(C)[nH]c(C)c12 | 11.4% |
| CNC(=O)Nc1ccc(C(O)(C(=O)OC)C(F)(F)F)cc1 (stereo not given) | -6.66% |
| CCN1CC2C3CCC(C)(O3)C2C1 (stereo not given) | 11.9% |
| CCC1(C)CC(CCNCc2ccc(N(C)C)cc2)(c2ccc(F)cc2)CCO1 (stereo not given) | 16.3% |
| Fc1ccc(C2N3CCCN23)cc1 (stereo not given) | -11.3% |
